In PubChem BioAssay:

Assay: probe aDKK1 binding to arrayed compounds – biochemical, biotinylated probe, 635/667 nm fluorescence, primary screen (AID 1099);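 note: score merges 667nm spot fluorescence with signal to noise across triplicate slides; reference of the scale not given here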
Conditions: small-molecule microarray, higher = more signal

First: CCOC(=O)[C@H]1C/C=C/C[C@H](C(=O)OCC)C(=O)O[C@H]2[C@@H](OC)O[C@H](CO)[C@@H](OC(=O)Nc3cccc(F)c3)[C@@H]2OC1=O
Second: CO[C@H]1O[C@H](CO)[C@@H](OC(=O)Nc2ccc(Br)cc2)[C@H](OC(=O)c2cc3ccccc3[nH]2)[C@H]1OC(=O)c1cc2ccccc2[nH]1
The composite z-score of the first is lower: -0.438 for the first, 0.165 for the second.

First: CN1C(=O)C2C=CC(C(O)C3CC=CCC3)N(NC(=O)OC(C)(C)C)C2C1=O (stereo not given)
Second: O=C(NCC(F)(F)F)[C@@H]1c2ccccc2C(=O)N(C2CCCCC2)[C@H]1c1ccc(CO)cc1
The composite z-score of the first is lower: 0.0347 for the first, 0.121 for the second.

First: COc1ccc(CCNC(=O)[C@@]2(Sc3ccc(C)cc3)CC(=O)N(C3CCCCC3)[C@@H]2c2ccc(CO)cc2I)cc1
Second: COc1ccc(CCNC(=O)[C@@H]2c3ccccc3C(=O)N(C3Cc4ccccc4C3)[C@H]2c2ccc(CO)cc2)cc1
The composite z-score of the first is higher: -0.0662 for the first, -0.124 for the second.

First: C=CCOC(=O)[C@H]1[C@@H]2C(=O)O[C@@H](c3ccccc3)[C@@H](c3ccccc3)N2[C@@H](c2ccc(OCCOC(=O)[C@H]3C[C@H]4C(=O)N[C@@H](CC(C)C)C(=O)N4[C@H]3c3ccc(O)cc3)cc2)[C@]12C(=O)Nc1ccc(I)cc12
Second: CC(C)(C)OC(=O)CC[C@]1(C(=O)O)N=C(c2ccc(OCCCO)cc2)O[C@H]1c1ccccc1N=[N+]=[N-]
The composite z-score of the first is lower: -0.271 for the first, 1.75 for the second.

Compared with `CCCC=C(CCC)[C@@H](NC(=O)Oc1ccc(F)cc1)c1ccc(C(=O)OC)cc1`, `COC(=O)c1c(CC[C@@H](CO)NC(=O)N2CCC[C@H]2Cn2cc(-c3ccccn3)nn2)oc(C(C)=O)c1C(=O)OC` is lower in composite z-score: 0.346 for the first, -0.238 for the second.
